Five molecules from PubChem BioAssay can be followed below.

The test system of assay [1] is Human papillomavirus type 1a protein E7 (residues 44-93). Kind of assay: small molecules binding HPV E7 44-93 – biochemical, small-molecule microarray, residues 44-93, 635 nm fluorescence, primary screen (AID 1108).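 Also: E7 fragment applied at 1 µg/mL in TBST for 1 h at 4 C; score combines spot fluorescence with its signal to noise ratio.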 The conditions noted are these: fluorescence 635 nm, higher = more signal.
A short description of assay [2]: hepatitis C replication reporter changes, two-sided – Huh7 cells, luciferase reporter, HCV replication inhibitor project, primary screen (AID 1109).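 Also: huh7 hepatoma cells harbouring a luciferase neomycin HCV replicon reporter; luciferase luminescence as measure of HCV replicon replication; test concentration not given here.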 To be noted: Huh7 HCV replicon luciferase reporter, 48 h; higher = more signal. Background: In a reporter assay the amount or activity of a reporter protein is the signal.
Assay [3] deals with Left-right determination factor 2 (Homo sapiens) (UniProt O00292). The assay is described as follows: small molecules binding LEFTY2 protein – biochemical, small-molecule microarray, 635 nm fluorescence scan, primary screen (AID 1110). The conditions noted are these: higher = more signal.
For assay [4], the target named is Calmodulin-1 (Homo sapiens) (UniProt P0DP23). Kind of assay: small molecules binding calmodulin-1 with EGTA – biochemical, small-molecule microarray, Cy5-labelled CALM1, profiling panel (AID 1111).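 Also: labelled calmodulin applied in Tris saline Tween buffer holding calcium plus EGTA and DTT.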 The conditions noted are these: Cy5-CALM1 binding fluorescence, higher = more signal.
Assay [5] has the same target. Kind of assay: small molecules binding Ca-loaded calmodulin-1 – biochemical, small-molecule microarray, Cy5-labelled CALM1, plus calcium, artefact control for SMM control-protein annotation, profiling panel (AID 1112).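 Also: score merges spot fluorescence with signal to noise from triplicate slides.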 To be noted: Cy5-CALM1 binding fluorescence, higher = more signal.
Assay [6] can be described thus: probe aWnt5a binding to arrayed compounds – biochemical, biotinylated probe, 635/667 nm fluorescence, primary screen (AID 1113).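 Also: score merges 667 nm fluorescence intensity with signal-to-noise per printed feature.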 The conditions noted are these: small-molecule microarray, higher = more signal.
The nature of assay [7]: probe aShh binding to arrayed compounds – biochemical, biotinylated probe, 635/667 nm fluorescence, primary screen (AID 1114).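 Also: probe is biotin-labelled aShh protein from a stem cell growth factor screen; measures binding of labelled protein to compounds printed on the slide; score merges feature fluorescence at 667 nm with signal-to-noise.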 The conditions noted are these: small-molecule microarray, higher = more signal.
The nature of assay [8]: probe aNog binding to arrayed compounds – biochemical, biotinylated probe, 635/667 nm fluorescence, primary screen (AID 1115).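 Also: probe is biotinylated aNog protein used at 0.15 µg/mL for 1 h at 4 C; z-score combines 667 nm fluorescence of each spot with its signal to noise.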 The conditions noted are these: small-molecule microarray, higher = more signal.
Assay [9] concerns the target Torsin-1A-interacting protein 1 (Homo sapiens) (UniProt Q5JTV8). Kind of assay: compound microarray binding of lysate hLAP1 – cell lysate, small-molecule microarray, COS7 lysate, 635/667 nm fluorescence, primary screen (AID 1116). To be noted: 635 nm fluorescence, higher = more signal.
Assay [10] deals with Alpha-bungarotoxin (Bungarus multicinctus) (UniProt P60615). The assay is described as follows: compounds binding labelled alpha-BTX control protein – biochemical, small-molecule microarray, Alexa647 label, 635/667 nm fluorescence, artefact control for SMM control protein annotation, profiling panel (AID 1117). To be noted: alpha-BTX-A647 binding fluorescence, higher = more signal.

Another assay has as its target Albumin (Bos taurus) (UniProt P02769). The assay is described as follows: compounds binding labelled BSA control protein – biochemical, small-molecule microarray, Alexa647 label, 635/667 nm fluorescence, artefact control for SMM control protein annotation, profiling panel (AID 1118).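 Also: score merges 667 nm emission intensity and signal-to-noise per printed compound spot.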 The conditions noted are these: BSA-A647 binding, fluorescence 635 nm, higher = more signal.

A short description of assay [11]: probe aXIP binding to arrayed compounds – biochemical, NeuroSMM set, 635/667 nm fluorescence, primary screen (AID 1119).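 Also: probe is the protein aXip251-270 applied at 1 µg/mL to compound-printed slides; binding of probe to printed compounds measured as 667 nm fluorescence plus signal to noise.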 To be noted: small-molecule microarray, higher = more signal, called active from +8 up or from −8 down.
Assay [12] can be described thus: probe aNOTCH3 binding on compound microarray – biochemical, small-molecule microarray, 635/667 nm fluorescence, primary screen (AID 1120).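 Also: probe is a biotin-tagged antibody raised against NOTCH3 rather than NOTCH3 protein; score merges spot fluorescence near 667 nm with spot signal to noise.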 The conditions noted are these: higher = more signal.
The nature of assay [13]: probe aNOTCH2 binding on compound microarray – biochemical, small-molecule microarray, 635/667 nm fluorescence, primary screen (AID 1121).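 Also: score merges feature fluorescence read at 667 nm with its signal to noise.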 To be noted: higher = more signal.
The target of assay [14] is Carbonic anhydrase 2 (Homo sapiens) (UniProt P00918). Kind of assay: compounds binding carbonic anhydrase 2 – biochemical, small-molecule microarray, Alexa647-labelled CAII, profiling panel (AID 1122). The conditions noted are these: CAII-A647 binding fluorescence, higher = more signal.
The nature of assay [15]: COS7 lysate on small-molecule microarray, probe aHis, 635 nm (AID 1123).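 Also: z-score combines 667nm fluorescence intensity with signal-to-noise per printed compound spot.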 The conditions noted are these: COS7 cell lysate, fluorescence, higher = more signal.
A short description of assay [16]: probe aLAP1 signal on lysate-treated microarray – cell lysate, small-molecule microarray, COS7 lysate, primary screen (AID 1124).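 Also: lysate comes from COS7 cells expressing LAP1 and is applied at 0.3 µg/mL; score merges spot fluorescence near 667 nm with signal-to-noise over triplicate slides.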 The conditions noted are these: probe aLAP1, fluorescence, higher = more signal.
The test system of a further assay is Sam68 (KHDRBS1). The assay is described as follows: compounds binding KHDRBS1 protein – biochemical, small-molecule microarray, 635 nm fluorescence, primary screen (AID 1125).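 Also: score merges 667 nm channel intensity with signal to noise over triplicate slides.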 To be noted: higher = more signal.
For assay [17], the system named is Chordin-like protein 2 (CHRDL2). Kind of assay: compounds binding chordin-like 2 – biochemical, small-molecule microarray, 635 nm fluorescence, primary screen (AID 1126).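 Also: printed compound slides probed with Chrdl2 protein at 4 µg/mL for 1 h at 4 C; score merges 667 nm emission intensity with signal to noise over three replicate slides.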 To be noted: fluorescence 635 nm, higher = more signal.
Assay [18] concerns the target Concanavalin-A (Canavalia ensiformis) (UniProt P02866). Kind of assay: compounds binding concanavalin A lectin – biochemical, small-molecule microarray, Alexa647 label, 635 nm, artefact control for SMM control protein annotation, primary screen (AID 1127).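 Also: z combines 667 nm emission intensity with signal-to-noise across three replicate slides.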 To be noted: ConA-A647 binding fluorescence, higher = more signal.

Active and inactive are the calls of the source.

Left-right determination factor 2 (Homo sapiens), sequence (O00292 whole entry, looked up): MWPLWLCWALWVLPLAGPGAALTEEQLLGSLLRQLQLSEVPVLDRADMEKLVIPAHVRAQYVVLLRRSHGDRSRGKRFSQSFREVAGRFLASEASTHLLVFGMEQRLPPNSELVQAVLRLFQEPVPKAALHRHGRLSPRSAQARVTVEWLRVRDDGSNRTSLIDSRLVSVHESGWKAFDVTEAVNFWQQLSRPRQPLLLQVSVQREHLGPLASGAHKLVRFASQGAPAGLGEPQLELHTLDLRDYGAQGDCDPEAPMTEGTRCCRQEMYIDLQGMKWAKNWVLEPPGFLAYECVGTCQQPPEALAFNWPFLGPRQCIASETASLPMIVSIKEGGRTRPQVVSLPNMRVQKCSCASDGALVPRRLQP
Albumin (Bos taurus), sequence (P02769 whole entry, looked up): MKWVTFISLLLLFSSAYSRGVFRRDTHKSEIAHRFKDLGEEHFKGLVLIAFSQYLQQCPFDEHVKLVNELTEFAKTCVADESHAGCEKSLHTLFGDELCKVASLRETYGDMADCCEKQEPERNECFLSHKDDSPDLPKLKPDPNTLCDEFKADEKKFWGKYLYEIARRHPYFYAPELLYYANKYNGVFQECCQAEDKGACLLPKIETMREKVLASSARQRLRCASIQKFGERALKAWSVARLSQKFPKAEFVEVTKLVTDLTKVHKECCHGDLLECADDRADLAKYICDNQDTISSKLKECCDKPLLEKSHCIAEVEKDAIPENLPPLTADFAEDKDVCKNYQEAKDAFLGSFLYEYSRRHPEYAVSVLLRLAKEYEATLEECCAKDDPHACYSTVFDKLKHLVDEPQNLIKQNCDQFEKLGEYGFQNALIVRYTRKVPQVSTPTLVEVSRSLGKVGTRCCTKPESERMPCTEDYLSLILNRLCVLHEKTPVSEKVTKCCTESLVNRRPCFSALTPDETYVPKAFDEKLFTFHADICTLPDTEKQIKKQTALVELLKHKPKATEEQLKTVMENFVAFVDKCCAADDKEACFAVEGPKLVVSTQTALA
Concanavalin-A (Canavalia ensiformis), sequence (P02866 whole entry, looked up): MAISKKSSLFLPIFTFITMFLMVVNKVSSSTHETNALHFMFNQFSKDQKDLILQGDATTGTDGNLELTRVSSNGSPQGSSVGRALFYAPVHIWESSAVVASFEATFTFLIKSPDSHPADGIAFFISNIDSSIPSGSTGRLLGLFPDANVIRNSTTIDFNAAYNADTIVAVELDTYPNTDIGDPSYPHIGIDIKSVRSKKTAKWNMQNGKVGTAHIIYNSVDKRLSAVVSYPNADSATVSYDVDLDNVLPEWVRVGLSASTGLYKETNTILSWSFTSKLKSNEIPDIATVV
Alpha-bungarotoxin (Bungarus multicinctus), sequence (P60615 whole entry, looked up): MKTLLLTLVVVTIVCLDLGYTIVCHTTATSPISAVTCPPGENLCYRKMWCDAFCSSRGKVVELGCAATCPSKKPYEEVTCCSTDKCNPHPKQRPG
Torsin-1A-interacting protein 1 (Homo sapiens), sequence (Q5JTV8 whole entry, looked up): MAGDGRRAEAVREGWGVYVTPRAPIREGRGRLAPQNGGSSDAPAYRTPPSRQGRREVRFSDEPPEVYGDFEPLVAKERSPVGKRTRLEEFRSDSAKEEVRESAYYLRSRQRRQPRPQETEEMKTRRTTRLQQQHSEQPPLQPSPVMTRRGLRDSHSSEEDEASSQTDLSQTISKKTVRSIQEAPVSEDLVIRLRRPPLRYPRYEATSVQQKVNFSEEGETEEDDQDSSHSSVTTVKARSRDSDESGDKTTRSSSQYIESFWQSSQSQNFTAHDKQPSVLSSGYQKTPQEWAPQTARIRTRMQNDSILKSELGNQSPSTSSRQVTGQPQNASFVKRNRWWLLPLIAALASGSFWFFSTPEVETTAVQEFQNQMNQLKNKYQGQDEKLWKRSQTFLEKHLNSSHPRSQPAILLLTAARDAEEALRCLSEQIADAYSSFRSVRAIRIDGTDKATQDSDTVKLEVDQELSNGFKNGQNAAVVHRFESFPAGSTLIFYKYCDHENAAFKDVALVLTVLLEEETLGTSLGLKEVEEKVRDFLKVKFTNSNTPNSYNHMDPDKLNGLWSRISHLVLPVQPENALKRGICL

With `COC(=O)C1=CC(c2ccc(CO)cc2)=CC(c2cccs2)N(Cc2cccc(OC(F)(F)F)c2)C=C1C(=O)OC` (stereo not given), the composite z-score is 0.532 in assay [1]; -0.0215 in [3]; 2.19 in assay [4]; 0.815 in [5]; -0.0236 in assay [6]; 0.685 in [7]. The composite z-score in assay [8] is 1.39; in [9], 1.81; in assay [10], 3.16; with Albumin (Bos taurus), 1.09; in assay [12], 0.0979; in assay [13] it was -0.101. Moreover, the composite z-score is 0.671 in assay [14]; 2.76 in assay [15]; 0.641 in assay [16]; 1.34 in the assay with Sam68 (KHDRBS1); -0.602 in assay [17]; 1.18 in assay [18]. The z-score in assay [2] was -1.84. The composite Z-score in [11] is 0.639 (inactive).

Regarding `C=CC[C@]1(C(=O)OC)N=C(c2ccc(OCCCO)cc2)O[C@H]1c1ccccc1CN=[N+]=[N-]`, the composite z-score in assay [1] was -0.044; in assay [3], -0.978; in assay [4], -0.643; in assay [5], 0.369; in assay [6], 0.0251; in assay [7], -0.0289. For the same molecule, the composite z-score was 0.121 in assay [8]; 0.782 in [9]; 1.14 in assay [10]; -0.573 with Albumin (Bos taurus); -0.0598 in assay [12]; 0.122 in [13]. Further, the composite z-score in assay [14] was 0.206; in [15], 2.41; in [16] it was -0.0978; in the assay with Sam68 (KHDRBS1) it was -1.11; in assay [17], -0.45; in assay [18] it was -1.06. The z-score in assay [2] was -1.31. In addition, the composite Z-score in assay [11] is 3.17 (inactive).

With `CO[C@H]1COC(=O)[C@@H](C)NC(=O)CC=C[C@@H](C)[C@H](OC)COC(=O)CC=C[C@@H]1C`, the composite z-score in assay [1] is -0.0307; in [3], 1.39; in assay [4] it was -1.88; in assay [5] it was -2.99; in [6], -0.202; in assay [7] it was -0.153. For the same molecule, the composite z-score in assay [8] was -0.559; in [9] it was -0.0099; in assay [10], -1.47; in the assay with Albumin (Bos taurus), -0.731; in assay [12], -0.0679; in assay [13], -0.201. Moreover, the composite z-score in assay [14] is -0.576; in assay [15] it was -0.724; in assay [16] it was -0.517; in the assay with Sam68 (KHDRBS1), 0.32; in assay [17] it was 1.46; in assay [18] it was -1.28. The molecule also returned a z-score in assay [2] of -0.355. Besides, the composite Z-score in assay [11] was 1.16 (inactive).

As for `CO[C@H]1COC(=O)[C@H](C)COC(=O)[C@H](Cc2ccccc2)NC(=O)CC=C[C@H]1C`, the composite z-score is -0.943 in assay [1]; 1.09 in assay [3]; -1.37 in [4]; -1.74 in assay [5]; 0.266 in assay [6]; 0.223 in assay [7]. The composite z-score was 0.653 in assay [8]; -0.0597 in assay [9]; -0.948 in assay [10]; -1.16 in the assay with Albumin (Bos taurus); 0.62 in assay [12]; 0.087 in assay [13]. The composite z-score was -0.612 in assay [14]; -0.826 in [15]; 0.266 in assay [16]; -1.02 in the assay with Sam68 (KHDRBS1); 1.53 in assay [17]; -0.994 in assay [18]. The z-score in assay [2] was -0.56. The composite Z-score in assay [11] was 0.72 (inactive).

Take `O=C1c2ccccc2[C@](Cc2ccccc2I)(C(=O)NCC(F)(F)F)[C@H](c2ccc(CO)cc2)N1Cc1ccccc1C(F)(F)F`: the composite z-score is 0.517 in assay [1]; 0.13 in assay [3]; 1.47 in assay [4]; 0.296 in assay [5]; -0.149 in [6]; 0.164 in assay [7]. For the same molecule, the composite z-score is -0.0101 in assay [8]; 0.857 in assay [9]; 0.449 in [10]; 0.89 with Albumin (Bos taurus); -0.099 in assay [12]; -0.175 in [13]. For the same molecule, the composite z-score in assay [14] is 0.411; in [15], 1.58; in [16], 0.494; in the assay with Sam68 (KHDRBS1) it was 1.32; in [17], -0.324; in [18] it was 0.609. The molecule also showed a z-score in assay [2] of -0.326. Besides, the composite Z-score in assay [11] is 0.34 (inactive).
